Experimental data from PubChem BioAssay AID1159580 (chemical genetic matrix, 2015).
Among all 5,500 compounds or so, about 2,000 (36%) were called active. Inconclusive results (about 18%) are left out. Cut-off read from the data, not from the text of the source: active = normalized growth mostly below about 0.91 (no sharp cut-off); inconclusive = no clear call, values can overlap the other calls; inactive = mostly above about 0.92. The list shows a part of the results.

Experiment: chemical genetic growth profiling, strain panel (AID 1159580);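 note: tested at 20 µM; growth read once vehicle control cultures reached saturation at 30 °C; 1 = growth at the plate median or of vehicle wells; lower values mean less growth of the strain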
Conditions: growth OD

Measured: normalized growth

CC1Cc2ccccc2N1NC(=O)c1ccc(Cl)c(S(N)(=O)=O)c1 (centres undefined)
inactive: S. cerevisiae deletion strains, locus YJR043C, strain POL32, hits give low values 1.02 | S. cerevisiae deletion strains, locus YJR066W, strain TOR1, hits give low values 0.94 | S. cerevisiae deletion strains, locus YJR075W, strain HOC1, hits give low values 1.01 | S. cerevisiae deletion strains, locus YKL009W, strain mrt4, hits give low values 1.01 | S. cerevisiae deletion strains, locus YKL068W, hits give low values 0.994 | S. cerevisiae deletion strains, locus YKL085W, strain MDH1 (second series), hits give low values 0.988 | S. cerevisiae deletion strains, locus YKL085W, strain MDH1, hits give low values 0.988 | S. cerevisiae deletion strains, locus YKL160W, strain elf1, hits give low values 0.991 | S. cerevisiae deletion strains, locus YKR001C, strain vps1, hits give low values 1.01 | S. cerevisiae deletion strains, locus YKR026C, strain gcn3, hits give low values 0.997 | S. cerevisiae deletion strains, locus YKR091W, strain srl3, hits give low values 0.997 | S. cerevisiae deletion strains, locus YLL001W, strain dnm1, hits give low values 0.994 | S. cerevisiae deletion strains, locus YLL026W, hits give low values 0.999 | S. cerevisiae deletion strains, locus YLL041C, strain sdh2, hits give low values 0.998 | S. cerevisiae deletion strains, locus YLR027C, strain aat2, hits give low values 1 | S. cerevisiae deletion strains, locus YLR039C, strain RIC1, hits give low values 1.03 | S. cerevisiae deletion strains, locus YLR058C, strain SHM2, hits give low values 1.01 | S. cerevisiae deletion strains, locus YLR102C, strain apc9, hits give low values 0.989 | S. cerevisiae deletion strains, locus YLR113W, strain HOG1, hits give low values 1 | S. cerevisiae deletion strains, locus YLR221C, strain rsa3, hits give low values 0.989 | S. cerevisiae deletion strains, locus YLR258W, strain gsy2, hits give low values 1.01 | S. cerevisiae deletion strains, locus YLR262C, strain YPT6 (second series), hits give low values 0.996 | S. cerevisiae deletion strains, locus YLR262C, strain YPT6, hits give low values 1.04 | S. cerevisiae deletion strains, locus YLR268W, strain sec22, hits give low values 1.03 | S. cerevisiae deletion strains, locus YLR320W, strain mms22, hits give low values 1 | S. cerevisiae deletion strains, locus YLR330W, strain CHS5, hits give low values 1.01 | S. cerevisiae deletion strains, locus YLR342W, strain FKS1 (second series), hits give low values 1.01 | S. cerevisiae deletion strains, locus YLR342W, strain FKS1, hits give low values 0.999 | S. cerevisiae deletion strains, locus YLR357W, strain rsc2, hits give low values 1.03 | S. cerevisiae deletion strains, locus YLR370C, strain arc18, hits give low values 1.01 | S. cerevisiae deletion strains, locus YLR371W, strain rom2, hits give low values 0.99 | S. cerevisiae deletion strains, locus YLR384C, strain iki3, hits give low values 1.01 | S. cerevisiae deletion strains, locus YLR418C, strain cdc73, hits give low values 0.989 | S. cerevisiae deletion strains, locus YML016C, strain PPZ1, hits give low values 1.01 | S. cerevisiae deletion strains, locus YML032C, strain rad52, hits give low values 0.994 | S. cerevisiae deletion strains, locus YML120C, strain ndi1, hits give low values 0.987 | S. cerevisiae deletion strains, locus YML124C, strain tub3, hits give low values 0.999 | S. cerevisiae deletion strains, locus YMR058W, strain fet3, hits give low values 1.01 | S. cerevisiae deletion strains, locus YMR078C, strain ctf18, hits give low values 0.994 | S. cerevisiae deletion strains, locus YMR125W, strain sto1, hits give low values 1.01 | S. cerevisiae deletion strains, locus YMR129W, hits give low values 1.01 | S. cerevisiae deletion strains, locus YMR205C, strain PFK2, hits give low values 0.985 | S. cerevisiae deletion strains, locus YMR223W, strain ubp8, hits give low values 0.977 | S. cerevisiae deletion strains, locus YMR231W, strain pep5, hits give low values 1 | S. cerevisiae deletion strains, locus YMR263W, strain SAP30, hits give low values 1.02 | S. cerevisiae deletion strains, locus YMR307W, strain GAS1, hits give low values 1.04 | S. cerevisiae deletion strains, locus YNL067W, strain RPL9B, hits give low values 1.01 | S. cerevisiae deletion strains, locus YNL071W, strain lat1, hits give low values 1.01 | S. cerevisiae deletion strains, locus YNL183C, strain NPR1, hits give low values 0.958 | S. cerevisiae deletion strains, locus YNL209W, strain ssb2, hits give low values 1 | S. cerevisiae deletion strains, locus YNL233W, strain BNI4, hits give low values 1.01 | S. cerevisiae deletion strains, locus YNL248C, strain rpa49, hits give low values 0.989 | S. cerevisiae deletion strains, locus YNL250W, strain rad50, hits give low values 0.984 | S. cerevisiae deletion strains, locus YNL271C, strain bni1, hits give low values 0.995 | S. cerevisiae deletion strains, locus YNL298W, strain CLA4, hits give low values 0.995 | S. cerevisiae deletion strains, locus YNL307C, strain MCK1, hits give low values 0.996 | S. cerevisiae deletion strains, locus YNL322C, strain KRE1 (second series), hits give low values 0.997 | S. cerevisiae deletion strains, locus YNR049C, strain mso1, hits give low values 1 | S. cerevisiae deletion strains, locus YNR052C, strain pop2, hits give low values 0.991 | S. cerevisiae deletion strains, locus YOL006C, strain TOP1, hits give low values 1.01 | S. cerevisiae deletion strains, locus YOL012C, strain htz1 0.983 | S. cerevisiae deletion strains, locus YOL147C, strain pex11, hits give low values 1 | S. cerevisiae deletion strains, locus YOR001W, strain rrp6, hits give low values 0.975 | S. cerevisiae deletion strains, locus YOR061W, strain CKA2, hits give low values 1.02 | S. cerevisiae deletion strains, locus YOR069W, strain VPS5, hits give low values 1.01 | S. cerevisiae deletion strains, locus YOR070C, strain gyp1, hits give low values 1 | S. cerevisiae deletion strains, locus YOR080W, strain dia2, hits give low values 1 | S. cerevisiae deletion strains, locus YOR083W, strain WHI5, hits give low values 0.983 | S. cerevisiae deletion strains, locus YOR106W, strain vam3, hits give low values 0.981 | S. cerevisiae deletion strains, locus YOR136W, strain idh2, hits give low values 0.992 | S. cerevisiae deletion strains, locus YOR144C, strain elg1, hits give low values 0.998 | S. cerevisiae deletion strains, locus YOR184W, strain ser1, hits give low values 0.982 | S. cerevisiae deletion strains, locus YOR231W, strain MKK1, hits give low values 0.971 | S. cerevisiae deletion strains, locus YOR265W, strain rbl2, hits give low values 1.02 | S. cerevisiae deletion strains, locus YOR270C, strain vph1, hits give low values 0.997 | S. cerevisiae deletion strains, locus YOR290C, strain snf2, hits give low values 0.952 | S. cerevisiae deletion strains, locus YOR316C, strain cot1, hits give low values 0.994 | S. cerevisiae deletion strains, locus YPL051W, strain arl3, hits give low values 0.993 | S. cerevisiae deletion strains, locus YPL055C, strain LGE1, hits give low values 1 | S. cerevisiae deletion strains, locus YPL078C, strain atp4, hits give low values 0.984 | S. cerevisiae deletion strains, locus YPL106C, strain sse1, hits give low values 0.994 | S. cerevisiae deletion strains, locus YPL240C, strain hsp82, hits give low values 1.01 | S. cerevisiae deletion strains, locus YPL256C, strain CLN2, hits give low values 0.998 | S. cerevisiae deletion strains, locus YPR119W, strain clb2, hits give low values 0.991 | S. cerevisiae deletion strains, locus YPR141C, strain kar3, hits give low values 0.998 | S. cerevisiae deletion strains, locus YPR163C, strain tif3, hits give low values 1 | S. cerevisiae deletion strains, locus YPR167C, strain met16, hits give low values 0.997 | S. cerevisiae deletion strains, strain wtn01, hits give low values 1.02 | S. cerevisiae strains, strain wild type, hits give low values 1.01
